Screens from PubChem BioAssay.
In the library only some 7.9% were active in any assay of this set; here they are far more common.
HCMV inh – human cytomegalovirus inhibition; activity change, negative = inhibition, % at 57.5 µM; 4.5% of 410,000 active; AID 1259415; HFF cells, HCMV-luciferase reporter, 72 h; hits give low values; in the data active = activity change below about -60%; inconclusive = no clear call, values can overlap the other calls; inactive = above about -39%
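Human foreskin fibroblasts infected with luciferase-reporter HCMV at MOI 1 PFU/cell, compounds at two doses. Luciferase measured 72 h post infection; normalized to buffer-only basal and Salinomycin (10uM) controls.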
HCV inh – inhibitors of hepatitis C virus infection; 3.4% of 340,000 active; Potency, µM (highest dose often 41.8 µM), without a hit: at the highest dose activity change, negative = inhibition, most hits filed as inhibitors; Huh7.5.1 HCVcc-Cre infection, luciferase reporter, 44 h; active = well fitted inhibition curve with a large enough effect; inconclusive = small, poorly fitted or top-dose-only effect, or another doubt; inactive = no such curve, though single readings can be large or run the other way; also: potency is read from the fitted curve at half-maximal effect
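HCVcc-Cre virus at an moi near 0.5 was added right after compound to cells cultured 4 h from seeding (1,000 cells/well). Luciferase activity was determined 44 h later, 15 min after substrate addition at RT.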
Marburg entry inh – Marburg virus entry inhibition; Marburg virus pseudotyped entry inhibition, cell reporter; AID 540276; Potency, µM (titrated, usually from 37.8 µM), for inactives: top-dose activity change, negative = inhibition, usual class: inhibitors; 1.8% of 300,000 active; calls by dose curve; tested in HEK293 cells; also: potency is read from the fitted curve at half-maximal effect
LASV entry inh – inhibitors of Lassa virus binding or cell entry; Lassa virus pseudotype entry inhibition, cell reporter; Potency, µM (top dose mostly 37.9 µM), without a hit: at the highest dose activity change, negative = inhibition, usual class: inhibitors; 1.2% of 300,000 active; AID 540256; calls by dose curve; tested in HEK293 cells; also: potency is read from the fitted curve at half-maximal effect; nearly all actives have a fitted effect of over 50% in size
FMDV antiviral – antivirals against foot and mouth disease virus; FMDV antiviral cell-based qHTS; Potency, µM (top dose mostly 57.9 µM), without a hit: at the highest dose activity change, negative = inhibition, usual class: inhibitors; AID 1159524; 1.2% of 410,000 active; calls by dose curve; tested in HEK293T cells; also: read-out not given here; potency is read from the fitted curve at half-maximal effect; nearly all actives have a fitted effect of over 45% in size
* marks the source's active call; other numbers are inactive results; [ ] = remark or other dose. % is scaled to controls: 0 for no effect and ±100 for the full control effect.

`O=C(NC1CCN(Cc2ccc(Cl)cc2)CC1)c1cn(-c2ccccc2)nc1-c1cccnc1` gave HCMV inh -13, HCV inh 11µM* and FMDV antiviral -14%.
`CN(C)CCCN(C(=O)c1ccc2c(c1)CCCC2)c1nc2cc3c(cc2s1)OCO3` gave HCMV inh inconclusive, HCV inh inconclusive, Marburg entry inh 11µM*, LASV entry inh inconclusive and FMDV antiviral -21%.
Screening CCCS(=O)(=O)c1cscc1NC(=O)c1c(-c2c(F)cccc2Cl)noc1C returned HCMV inh 3, HCV inh 15%, Marburg entry inh inconclusive, LASV entry inh -11% and FMDV antiviral inconclusive.
`Cc1ccc(Cl)cc1-c1cc(C(=O)NCc2cc(C(F)(F)F)cc(C(F)(F)F)c2)[nH]n1` gave HCMV inh -10 and FMDV antiviral 40µM*.
COc1ccc(CN2CCCC(c3nc(-c4ccncc4)ncc3-c3ccccc3)C2)cc1OC (centres undefined) was read as FMDV antiviral 6%.
Screening Cc1ccccc1NC(=O)N[C@H]1CC[C@@]23CCCN2C(=O)CCC[C@H]3[C@H]1C returned HCMV inh -7.
Screening Cc1noc(C)c1COc1ccc(C(=O)N2CCCC(C(F)(F)F)C2)cc1 (centres undefined) returned HCMV inh -16, HCV inh -19%, Marburg entry inh -28%, LASV entry inh -6% and FMDV antiviral 0%.
`COc1ccc2nc(C)c3c(c2c1)OC(C)C3` (centres undefined) gave HCMV inh -15, HCV inh -18%, Marburg entry inh 3%, LASV entry inh 21% and FMDV antiviral -13%.
`COc1ccc(-c2nc(CN3CCN(c4cc(C)nc(C)c4)CC3)c(C)o2)c2ccccc12` gave HCMV inh inconclusive, HCV inh inconclusive, Marburg entry inh inconclusive, LASV entry inh 11µM* and FMDV antiviral -8%.
COc1ccccc1NS(=O)(=O)c1ccc(C(=O)NCC(c2ccco2)N2CCCCC2)cc1 (centres undefined) was read as HCMV inh 0, HCV inh -17% and FMDV antiviral -22%.
`CN(C)c1cccc(NC(=O)c2cccc3c(-c4ccc(F)c(F)c4)coc23)c1` gave HCMV inh 6 and FMDV antiviral -12%.
Screening CC1=C(C(=O)Nc2ccccc2)C(c2ccc(C(=O)O)cc2)n2ncnc2N1 (centres undefined) returned HCMV inh 22, LASV entry inh 25%[46.1 µM] and FMDV antiviral -18%.
Screening O=C(NC(=S)Nc1ccc(Cc2ccncc2)cc1)c1ccccc1F returned HCMV inh -99*, HCV inh -25%, Marburg entry inh inconclusive, LASV entry inh -51% and FMDV antiviral -20%.
For CCOc1ccc(NC(=O)c2ccc(NC(=O)N3CCSc4ncccc43)cc2)cc1 the results were HCMV inh inconclusive, LASV entry inh 3%[46.1 µM] and FMDV antiviral 32µM*.
COc1cc(NC(N)=S)c(OC)cc1Cl was read as HCMV inh 3, HCV inh -17%, Marburg entry inh 6%[46.1 µM], LASV entry inh -25%[46.1 µM] and FMDV antiviral 7%.
`Cn1ccc2c(/C=C/c3ccc(F)cc3)cc3c(c21)C1CCC3C1` (centres undefined) gave HCMV inh -67* and FMDV antiviral -11%.
`CC#CC(=O)N[C@H]1CC[C@@]23CCCN2C(=O)CCC[C@H]3[C@H]1Cc1ccccc1` gave HCMV inh -14.
`CCC(=O)N1CCCc2cc(S(=O)(=O)N3CCCc4ccccc43)ccc21` gave HCMV inh -38, HCV inh 10µM*, Marburg entry inh -16%, LASV entry inh -5% and FMDV antiviral inconclusive.
For COc1cccc(NC(=O)CSc2nc3ccc(NC(=O)c4cccs4)cc3s2)c1 the results were HCMV inh -21, Marburg entry inh inconclusive, LASV entry inh inconclusive and FMDV antiviral -22%.
For O=C(CCNS(=O)(=O)c1ccc(Br)cc1)NC1CCN(Cc2ccccc2)CC1 the results were HCMV inh -17, HCV inh inconclusive, Marburg entry inh -10%, LASV entry inh 1% and FMDV antiviral inconclusive.
Screening Cc1ccc(NC(=O)COc2ccccc2C(N)=O)cc1S(=O)(=O)N1CCCCCC1 returned HCMV inh -91*, HCV inh 5µM* and FMDV antiviral 25µM*.
Screening Nc1sc(-c2ccccc2)n[n+]1Cc1cccc2cccnc12 returned HCMV inh -99*, HCV inh inconclusive, Marburg entry inh 6% and FMDV antiviral -26%.
For S=C1N(c2ccccc2)C(c2ccc(Br)cc2)N2CCCN12 (centres undefined) the results were HCMV inh -17, HCV inh 11%, Marburg entry inh -19%, LASV entry inh 0% and FMDV antiviral -27%.
For O=C(Nc1ccc(NC(=S)NC(=O)C(c2ccccc2)c2ccccc2)cc1)c1ccccc1 the results were HCMV inh -66*, HCV inh inconclusive, Marburg entry inh inconclusive, LASV entry inh inconclusive and FMDV antiviral inconclusive.
For CCCCOc1ccc(C(=O)NNC(=O)C2C3C=CC(C3)C2C(=O)O)cc1 (centres undefined) the results were HCMV inh -60*, HCV inh -13% and FMDV antiviral 11%.
CCCc1nn(-c2cc(Cl)ccc2OC)c2c1C(=O)CC(C)(C)C2 was read as HCMV inh 16, HCV inh -27% and FMDV antiviral inconclusive.
`CC1=Nc2cc(C(=O)NC3CCC(C)CC3)ccc2Sc2c(C)ccc(C)c21` (centres undefined) gave Marburg entry inh inconclusive, LASV entry inh inconclusive and FMDV antiviral 33%.
Screening CCN(CC(=O)NCc1ccc(Cl)cc1)C(=O)c1cnc(Cl)c(Cl)c1 returned HCMV inh -63*, HCV inh -25%, Marburg entry inh 5%[46.1 µM], LASV entry inh -4% and FMDV antiviral 3%.
Screening CC(=O)c1ccccc1NC(C(=O)Nc1ccc2c(c1)OCCO2)c1cccs1 (centres undefined) returned HCMV inh -64*.
Screening COC(=O)C[C@H]1c2ccccc2[C@@H]2C(=C[C@@H](C)[C@H]3C(=O)N(c4ccccc4)C(=O)[C@H]32)N1C(=O)OC returned Marburg entry inh 10%[14.2 µM].
CCC1=Nc2cc(C(=O)NC3CCCC3)ccc2Sc2ccc(Br)cc21 was read as HCMV inh inconclusive, Marburg entry inh inconclusive, LASV entry inh inconclusive and FMDV antiviral -10%.
COC(=O)[C@H](Cc1ccccc1)NC(=O)[C@@H](N)CC(=O)O was read as HCMV inh inconclusive, HCV inh 0.56µM* and FMDV antiviral -6%.
`Cc1ccc(O)c(C(CC(=O)NCC2(c3ccccc3)CCCC2)c2ccccc2)c1` (centres undefined) gave HCMV inh -99*, Marburg entry inh inconclusive, LASV entry inh inconclusive and FMDV antiviral inconclusive.
